# Data as given in PubChem BioAssay (NCI).
# This is part of a sample that, as a whole, favours compounds with a hit. Of some 79,000 tested, about 15% had one in any assay. Unmarked numbers belong to inactive results. Activity calls are given as the source filed them. Rule as the data show it: active = growth inhibition above about 70%; inactive = the rest.
# Assays:
# [1] = NCI Yeast Anticancer Drug Screen. Data for the rad50 strain (AID 155);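 also: 0% = growth of vehicle-only cultures of the same strain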; conditions: S. cerevisiae rad50 strain growth inhibition; at 50.0 µM; hits give high values
# How it was run: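 Inhibition values express reduced yeast growth in compound-treated cultures relative to vehicle-treated controls.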
# [2] = NCI Yeast Anticancer Drug Screen. Data for the mec2-1 strain (AID 157); conditions: S. cerevisiae mec2-1 strain, at 50.0 µM, hits give high values
# How it was run: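 Readout is yeast growth inhibition, normalised to vehicle-treated controls, in the mec2-1 strain exposed to compound.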
# [3] = NCI Yeast Anticancer Drug Screen. Data for the sgs1 mgt1 strain (AID 161);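 also: 0% = growth of cultures given vehicle only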; conditions: S. cerevisiae sgs1 mgt1 strain, at 50.0 µM, hits give high values
# How it was run: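 Compounds are added to genetically altered yeast, and growth is compared with cultures given vehicle alone to give percent inhibition.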
# [4] = NCI Yeast Anticancer Drug Screen. Data for the cln2 rad14 strain (AID 165);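 also: 0% = growth equal to vehicle treated cultures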; conditions: S. cerevisiae cln2 rad14 strain, at 50.0 µM, hits give high values
# How it was run: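 Relative to vehicle controls, growth inhibition of compound-treated cln2 rad14 yeast was recorded.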
# [5] = NCI Yeast Anticancer Drug Screen. Data for the bub3 strain (AID 167); conditions: S. cerevisiae bub3 mutant strain, at 50.0 µM, hits give high values
# How it was run: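 Steps: expose the mutant yeast strain to compound; grow alongside vehicle-treated cultures; measure growth; express inhibition against the vehicle cultures.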
# [6] = NCI Yeast Anticancer Drug Screen. Data for the mlh1 rad18 strain (AID 175); conditions: S. cerevisiae mlh1 rad18 strain growth inhibition; at 50.0 µM; hits give high values
# How it was run: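 Test agents were incubated with a yeast strain of defined genotype (DNA damage repair defect). Inhibition of growth was derived by comparison with vehicle-exposed cultures.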
Compound,growth inhibition [1],growth inhibition [2],growth inhibition [3],growth inhibition [4] [%],growth inhibition [5],growth inhibition [6]
Nc1ncnc2c1nc(N)n2C1OC(CO)C(O)C1O (configuration not stated),-2.6%,-17.9%,0.4%,-23.4,15.3%,0%
Cc1ccc(C(=O)N/N=C/c2ccc3c(c2)OCO3)cc1,18.1%,8.35%,4.15%,10.8,6.2%,6.75%
CCC/C=C(/C(C)=O)C(=O)OCC,18.9%,-4.6%,-7%,0.2,-19.8%,-6.75%
CC1(C)OC(=O)C(c2ccsc2)C(=O)O1,-6.25%,-9.35%,-20.4%,32.8,-7.05%,-3.7%
O=[N+]([O-])c1ccc(N=Nc2ccc(O)c3ccccc23)cc1,13.3%,1.45%,21.9%,16.6,-25.2%,-9.35%
COc1cc(C2NC(=O)C(C#N)=C(Nc3cccc(C)c3)S2)ccc1O (configuration not stated),-2.7%,-18.8%,13.4%,1,-6.15%,-16.9%
CCOC(=O)c1[nH]c(C)c(C(=O)O)c1C,-4.45%,-26.3%,0.2%,-24.9,-23.8%,-11.2%
CCOC(=O)c1ccc(NC(=S)P(=O)(c2ccccc2)c2ccccc2)cc1,41.5%,10.2%,42.8%,30.7,14.9%,39.8%
COc1cc2c3c(n(C)c(=O)c2cc1OC)-c1cc2c(cc1C3=O)OCO2,8.35%,-15.2%,-1.5%,53.3,-3.6%,-16.1%
CC1(c2ccccc2)NC(=O)NC1=O (configuration not stated),26.7%,-8.85%,0.8%,-1.3,–,23.9%
O=C1C=CC(=O)N1c1ccc(I)cc1Cl,29.9%,18.3%,44.1%,23.8,32.3%,22.1%
O=C(O)CCC(NC(=O)OCc1ccccc1)C(=O)O (configuration not stated),-4.05%,2.55%,-8.45%,9.55,-21.2%,-5.15%
CCN(CC)CCNc1ccc(CO)c2sc3ccccc3c(=O)c12,-16.1%,-28.1%,-10.8%,2.6,-24.1%,-14.4%
N#CSc1cc(S(N)(=O)=O)ccc1N,5.65%,-10.2%,4.05%,-5.35,-1%,32%
NCCCN,8.9%,-7.05%,-11.1%,-5.9,3.6%,6.55%
O=C(CC(=O)c1ccccc1O)c1ccccc1,31.4%,43.1%,34.4%,40.5,62.6%,39.9%
N#CCCN(CCCN1CCOCC1)CN1C(=O)c2ccccc2C1=O,5.8%,9.15%,35.5%,5.8,34.6%,19.4%
C/C(O)=C(\C=N\C(N)=S)C(=O)Nc1ccccc1,-4.6%,-8.1%,-23.9%,-0.55,–,3.7%
CC(C)=NNC(N)=S,2.45%,-9.4%,-23.9%,-22.8,2.35%,-3.95%
O=C(NCO)c1ccccc1,36.2%,1.95%,-1.65%,7.75,13.9%,27.9%
Cc1cc2nc(CC(=O)c3ccccc3)c(=O)[nH]c2cc1C,15.7%,0.95%,13.3%,9.4,-15.7%,31.3%
O=C(NCCNC(=O)c1ccc(Cl)cc1Cl)c1ccc(Cl)cc1Cl,-9.25%,-10.8%,-4%,-42.2,-1.25%,-20.2%
CCc1ccc(/C(C#N)=C/C=C/c2ccccc2)cc1,8.9%,-12.2%,20.6%,-2.9,–,14.7%

Compound,growth inhibition [1],growth inhibition [2],growth inhibition [3],growth inhibition [4] [%],growth inhibition [5],growth inhibition [6]
N=c1c(C(=O)OCc2ccccc2)ncc(CCl)n1O,37.3%,80.5% (active),72.2% (active),22.9,73.2% (active),77.8% (active)
C#C[C@H]1CCCCCC1O (some centres not stated),13.1%,2%,-1.35%,14.4,-6.75%,21.9%
CCCC(=O)Nc1ccc2c(c1)CN1C(=O)c3ccccc3C1=N2,-11.7%,1.8%,7.75%,5.15,–,-7.15%
Cc1ccc(C(=O)c2ccccc2)c(C)c1,8.65%,-1.75%,0.6%,–,-2.5%,28.6%
CCc1nn(Cc2ccccc2)c2nc(C)c(CCc3ccccc3)c(Cl)c12,-6.85%,-4.6%,-0.45%,2.6,–,-2.75%
Cc1ccc(Cl)cc1NC(=O)N(C)CCO,6.3%,7.65%,9.9%,16.6,–,22.7%
O=c1cc(-c2ccccc2)oc2c1ccc1ccccc12,11%,34.1%,21.9%,-90.3,–,38.5%
COc1cccc(O)c1O,3.45%,9.4%,1.2%,16.9,–,19.4%
c1cc[n+](C2c3ccccc3C([n+]3ccccc3)c3ccccc32)cc1 (configuration not stated),25.2%,18.8%,16.9%,–,28%,41.5%
OCC(O)C(O)C(O)C(O)/C=N/O (configuration not stated),1.4%,0.7%,-6.4%,–,-1.1%,3.65%
CCCCCCCCCCC(C)Br (configuration not stated),19.9%,-12.1%,10.3%,1.3,–,1.75%
N/N=C(/Cc1ccccc1)NNC(N)=S,1.95%,-13.7%,-26.6%,–,-12%,-0.45%
CCN(CC)CCCC(C)Nc1ccnc(/C=C/c2ccc(Cl)cc2)c1 (configuration not stated),2.75%,-1.2%,-16.1%,-2.55,–,-19%
CC(=O)Cc1ccc(-c2ccccc2)cc1,18.4%,14.8%,8.3%,–,10.3%,24.6%
CCOC(=O)c1coc(C(=O)OCC)c1C(=O)OCC,-4.95%,-18.1%,5.25%,–,4.6%,5.3%
C=C[Si](OC(C)=O)(OC(C)=O)OC(C)=O,27.2%,-13.2%,0.85%,–,13.7%,1.65%
O=[N+]([O-])c1ccc(-c2noc(-c3cccs3)n2)cc1,-3.2%,-31.9%,13.4%,–,10.7%,-11.8%
CO[C@H]1C[C@@H]2CC[C@@H](C)[C@@](O)(O2)C(=O)C(=O)N2CCCC[C@H]2C(=O)O[C@H]([C@H](C)C[C@@H]2CC[C@@H](O)[C@H](OC)C2)CC(=O)[C@H](C)C=C(C)[C@@H](O)[C@@H](OC)C(=O)[C@H](C)C[C@H](C)/C=C/C=C/C=C1C,88.8% (active),91.2% (active),89.8% (active),–,89.1% (active),89.4% (active)
COc1ccc(Oc2c(I)cc(CC(NC(C)=O)C(=O)O)cc2I)cc1 (configuration not stated),43.1%,40.5%,38.7%,–,37.4%,49.7%
c1ccc(Sc2ccccc2)cc1,-4.6%,10.5%,-8.5%,-63.6,–,0.85%
O=[N+]([O-])c1ccc(Cl)c(S(=O)(=O)O)c1,36.4%,21.3%,21.2%,-18.9,–,35.5%
O=C1N(C[P+](c2ccccc2)(c2ccccc2)c2ccccc2)CCCN1C[P+](c1ccccc1)(c1ccccc1)c1ccccc1,17.4%,7.4%,3.55%,–,15.1%,12.3%
C=CCCCCCCCCCOC(C)=O,-14.3%,-41.1%,-20.4%,–,-2.8%,8.25%
